This is part of a sample that, as a whole, favours compounds with a hit. Of some 79,000 tested, about 15% had one in any assay. Active and inactive are the calls of the source. No stated cut-off is given here; in the data, active means growth inhibition above about 70%; inactive means the rest.
Tests used:
[1] = NCI Yeast Anticancer Drug Screen. Data for the rad50 strain (AID 155);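 further: 0% = growth of vehicle-only cultures of the same strain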; details: S. cerevisiae rad50 strain growth inhibition; at 50.0 µM; stronger effect = higher value
Outline: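 Inhibition values express reduced yeast growth in compound-treated cultures relative to vehicle-treated controls.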

[2] = NCI Yeast Anticancer Drug Screen. Data for the mec2-1 strain (AID 157); details: S. cerevisiae mec2-1 strain, at 50.0 µM, stronger effect = higher value
Outline: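 Each compound was tested on mec2-1 yeast, a strain altered in DNA damage repair or cell cycle control. Growth inhibition is reported relative to vehicle.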

[3] = NCI Yeast Anticancer Drug Screen. Data for the sgs1 mgt1 strain (AID 161);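 further: 0% = growth of cultures given vehicle only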; details: S. cerevisiae sgs1 mgt1 strain, at 50.0 µM, stronger effect = higher value
Outline: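 Read-out: growth inhibition vs vehicle controls. Cells: mutant yeast strain deficient in DNA damage repair.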

[4] = NCI Yeast Anticancer Drug Screen. Data for the cln2 rad14 strain (AID 165);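 further: 0% = growth equal to vehicle treated cultures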; details: S. cerevisiae cln2 rad14 strain, at 50.0 µM, stronger effect = higher value
Outline: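 Test compounds were added to cln2 rad14 yeast cultures; inhibition of growth was then determined by comparison with vehicle treatment.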

[5] = NCI Yeast Anticancer Drug Screen. Data for the bub3 strain (AID 167); details: S. cerevisiae bub3 mutant strain, at 50.0 µM, stronger effect = higher value
Outline: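 Steps: expose the mutant yeast strain to compound; grow alongside vehicle-treated cultures; measure growth; express inhibition against the vehicle cultures.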

[6] = NCI Yeast Anticancer Drug Screen. Data for the mlh1 rad18 strain (AID 175); details: S. cerevisiae mlh1 rad18 strain growth inhibition; at 50.0 µM; stronger effect = higher value
Outline: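 Inhibition values reflect reduced growth of mutant yeast versus vehicle-treated controls following compound exposure; the mutations affect DNA damage repair.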

Measured: growth inhibition

CC(=O)CC(C)(C)NC(=S)Nc1ccc(C)cc1
inactive: [1] 22.6% | [2] 46.1% | [3] 15.3% | [4] -10.7% | [6] 42.3%
active: [5] 99.2%

COc1ccc(C2(C)OCCCC2([NH-])C[NH-])cc1.[Cl][Pt+2][Cl] (centres undefined)
inactive: [1] 10.9% | [2] -3.15% | [3] -2.95% | [4] 21.6% | [5] -0.4% | [6] 9.45%

CN(C)c1ccc(S(=O)(=O)c2ccc(N(C)C)c([N+](=O)[O-])c2)cc1[N+](=O)[O-]
inactive: [1] 24% | [2] -9.65% | [3] -9.8% | [4] 0.45% | [5] 3.65% | [6] -30.9%

CCC1CCC(C(C)(C)C)C(=O)C1 (centres undefined)
inactive: [1] 6.45% | [2] 1.75% | [3] 2.55% | [4] -11.3% | [5] 3.7% | [6] -4%

Cc1cc(Br)ccc1Br
inactive: [1] 34.6% | [2] 19.3% | [3] -1.75% | [4] -36.4% | [5] -4.3% | [6] 8.6%

Cc1ccc(C(=O)OC2C(OC(=O)Nc3ccccc3)OC(COC(=O)c3ccccc3)C2OC(=O)c2ccccc2)cc1 (centres undefined)
inactive: [1] 1.95% | [2] 10.1% | [3] 9.45% | [4] 13.8% | [5] -12.4% | [6] 30%

NC1=NCC(c2ccccn2)C1c1ccc(F)cc1 (centres undefined)
inactive: [1] -11.9% | [2] -34.9% | [3] 1.1% | [4] 7.75% | [5] -18.7% | [6] -14%

CN(C)C(=O)Nc1cccc(OC(=O)NC2CCCCCCC2)c1
inactive: [1] 2.65% | [2] 28.3% | [3] 29.2% | [4] 3.95% | [5] 34.4% | [6] 19.6%

O=C(/C=C\c1ccccc1)C(C(=O)/C=C/c1ccccc1)C(=O)c1ccccc1 (centres undefined)
inactive: [1] -1.5% | [2] -3.05% | [3] 3.15% | [4] 14.9% | [5] -1.25% | [6] 32.8%

COc1ccc(/C=C2\C(=O)N(C(=O)Cc3ccccc3)N=C2C)cc1OC
inactive: [1] -20.3% | [2] -20.2% | [3] -59.1% | [4] -16.8% | [5] -12.4% | [6] -42.6%

Cc1ccc2c(c1)[nH]c(=S)n2/C=C(\c1ccccc1)S(=O)Cc1ccccc1 (centres undefined)
inactive: [1] -23.7% | [2] -25.6% | [3] -19.9% | [4] 0.3% | [5] -28.1% | [6] -26.2%

CCc1nn2c(=O)nc(Oc3ccccc3)nc2s1
inactive: [1] -5.55% | [2] 8.85% | [3] 2% | [4] 2.55% | [5] 14.6% | [6] 23.4%

COc1cc(/C=N/NC(=O)C(=O)N/N=C/c2cc(OC)c(OC)c(OC)c2)cc(OC)c1OC
inactive: [1] -20.4% | [2] -34.1% | [3] -24.7% | [4] 3.9% | [5] -20% | [6] -21.1%

Cc1ccc(N=NN(C)C)cc1
inactive: [1] 2.55% | [2] 3.65% | [3] -9.55% | [4] -2.6% | [5] 1.55% | [6] 33%

O=C(NCc1ccccc1)C1C2C=CC(C2)C1C(=O)NCc1ccccc1 (centres undefined)
inactive: [1] -6.65% | [2] -10.8% | [3] 30.4% | [4] -6.3% | [5] 18.1% | [6] 5.85%

Cn1c(N)c(NC(=S)NCC2CCCCC2)c(=O)n(C)c1=O
inactive: [1] -2.8% | [2] -5% | [3] -1.2% | [4] -9.6% | [5] -3.6% | [6] 1.5%

CCCCCCCSc1nc2ccc(N=Cc3ccccc3O)cc2s1
inactive: [1] -9.8% | [2] -5.9% | [3] -16.9% | [4] -3.25% | [5] -0.9% | [6] -24.4%

c1ccc2c(c1)oc1cc3c(cc12)n1nnnc1c1cccn31
inactive: [1] 9% | [2] -1.25% | [3] -3.45% | [4] 16.4% | [5] 4.6% | [6] -7.8%

CC1CCCCC12OCCO2 (centres undefined)
inactive: [1] -13.9% | [2] -31.4% | [3] 3.3% | [4] 1.75% | [5] -20.3% | [6] -3.75%

CCCCCC(=O)NC(=S)Nc1nn[nH]n1
inactive: [1] -38.8% | [2] -50.7% | [3] -39.1% | [4] -8.4% | [5] -25.3% | [6] -47.1%

COc1cc(C(C#N)NNC(=O)Cc2ccccc2)cc(OC)c1OC (centres undefined)
inactive: [1] -18.9% | [2] -54.1% | [3] -53.9% | [4] 18.5% | [5] -45.8% | [6] -49.8%

Cc1ccc(N=C(N)N)cc1
inactive: [1] -1.25% | [2] 0.3% | [3] 1.05% | [4] 12.3% | [5] 0.7% | [6] -1.8%

Cc1ccc(S(=O)(=O)OCC2OCOC2C2OCOC2CI)cc1 (centres undefined)
inactive: [1] 12.2% | [2] 3% | [3] 2.6% | [4] -9.9% | [5] 10.1% | [6] 13.2%

CC(=O)Nc1ccccc1C=O
inactive: [1] -4.15% | [2] -7.95% | [3] 3.75% | [4] -15.3% | [5] -14.9% | [6] -5.55%

CCOC(=O)C(=CNc1ccc(NC2=NCC(C)S2)cc1)C(=O)OCC (centres undefined)
inactive: [1] -0.05% | [2] 0.35% | [3] -20.4% | [4] -7.9% | [5] -35.8% | [6] -47%

CC(=O)C1(C)CCC2C3CCC4=CC(=O)CCC4=C3CCC21C (centres undefined)
inactive: [1] 32.1% | [2] 1.3% | [3] 50.9% | [4] 9.9% | [5] 34% | [6] 23.6%

CC(C)=CCC/C(C)=N\Nc1ccc([N+](=O)[O-])cc1[N+](=O)[O-]
inactive: [1] -39.4% | [2] -6.7% | [3] 4.75% | [4] -15.6% | [5] 2.15% | [6] 5.4%

CCCCOC(=O)/C(CC(=O)C=C(C)C)=N\NS(=O)(=O)c1ccc(C)cc1
inactive: [1] 1.75% | [2] -14.1% | [3] -10.5% | [4] 5.3% | [5] -8.5% | [6] -5.75%

CCOC(=O)[C@H](C)OC(=O)[C@@](C)(NC(=O)c1ccccc1C(=O)OC)[C@@H]1NC=C(C(=O)OC)CS1
inactive: [1] -2.15% | [2] 26.9% | [3] 11.2% | [4] 14.4% | [5] 29% | [6] 5.8%

O=C1C2CCSCN2C(=O)N1c1ccccc1 (centres undefined)
inactive: [1] -41.9% | [2] -14.9% | [3] -7.75% | [4] -15.9% | [5] -1.15% | [6] -19%

C/C(CC(O)(C(F)(F)Cl)C(F)(F)Cl)=N\Nc1ccccc1
inactive: [1] 28% | [2] 15.1% | [3] 6.55% | [4] 28.1% | [5] -0.9% | [6] 17.5%

O=C1NN2CCN=C2c2ccccc21
inactive: [1] -60.5% | [2] -30% | [3] -22.7% | [4] -16.4% | [5] -6.5% | [6] -16.4%

NCCCN=c1ccc2c3c1c(O)c1c(O)ccc(=O)c1c3[nH]n2CCNCCO
inactive: [2] 35.1% | [3] 33.3% | [4] 17.9% | [5] 28.6% | [6] 36.2%
active: [1] 89.1%

CCCCCCCCC(=O)OCC(=O)N(C)C
inactive: [1] 15.6% | [2] 8.8% | [3] 6.35% | [4] 13.3% | [5] 2.9% | [6] 9.4%

O=C1/C(=C/c2ccc(F)cc2)CC/C1=C\c1ccc(F)cc1
inactive: [1] -10.5% | [2] -12.1% | [3] -2.85% | [4] -2.55% | [5] -13.8% | [6] -9.3%

CCCOC(=O)Nc1cccc2ccccc12
inactive: [1] 0.65% | [2] -9.3% | [3] 12.5% | [4] -62.4% | [5] -21.8% | [6] -17.2%

CCN(CC)CCSC(=O)c1ccc([N+](=O)[O-])cc1
inactive: [1] 20.1% | [2] 7.7% | [3] 15.6% | [4] 19.8% | [5] 38.5% | [6] 8.1%

CC(=O)[C@H]1CC[C@H]2[C@@H]3CC[C@@H]4CC(=O)CC[C@]4(C)[C@H]3[C@@H]3O[C@@H]3[C@]12C
inactive: [1] -13.2% | [2] 5.4% | [3] -11.1% | [4] -46% | [5] -1.1% | [6] 7.55%

CCCCCCCCCCCCCCCC(=O)NCC(=O)NC1C(CO)OC(Nc2ncnc3nc[nH]c23)C(O)C1O (centres undefined)
inactive: [1] 61.8% | [2] 19% | [4] 14.7% | [6] -11.7%
active: [3] 82.7% | [5] 76.2%

Source: PubChem BioAssay (NCI)
